# Inconclusive results are not listed. Calls of active or inactive are those of the source. The calls were made as follows, unless noted: active = hit-call score of the fitted dose curve at least 0.9, where 1 is the maximum; inconclusive = response in the unintended direction; inactive = score below 0.9.
# What was measured:
# [1] = Tanguay_ZF_120hpf_SWIM_legacy: (Legacy) Oregon State University Tanguay Lab 120 Hour Post-fertilization zebrafish Assay for Swim Bladder Malformation (AID 2283654);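 also: swim bladder malformation in each larva scored yes or no under brightfield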
# Outline: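 Dechorionated wild-type Tropical 5D zebrafish embryos, one per well from 6 hpf, were statically exposed at 28C until 120 hpf in 0.64% DMSO. Swim bladder malformation scored as present/absent by brightfield microscopy; not scored in dead larvae.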
# [2] = Tanguay_ZF_120hpf_TRUN_legacy: (Legacy) Oregon State University Tanguay Lab 120 Hour Post-fertilization zebrafish Assay for Truncated Body (AID 2283655)
# Outline: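 Binary presence/absence of truncated body is recorded at 120 hpf by brightfield, with non-mortality endpoints skipped after death. Exposure is static from 6 hpf in sealed dark plates at 28C, using dechorionated wild-type zebrafish, 0.64% DMSO.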
# [3] = Tanguay_ZF_120hpf_NC_legacy: (Legacy) Oregon State University Tanguay Lab 120 Hour Post-fertilization zebrafish Assay for Notochord and Tail Malformation (AID 2283656)
# Outline: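 Dechorionated Tropical 5D wild-type zebrafish embryos, one per well from 6 hpf, statically exposed to 120 hpf at 28C in 0.64% DMSO final. Notochord distortion scored present/absent by brightfield; dead embryos excluded.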
# [4] = read-out: ABC Transporter (ABCB1), ABCB1 (gene 5243); assay: CLD_ABCB1_6hr: CellzDirect (CLD) Gene Expression Assay for ABC Transporter (ABCB1) at 6 hours (AID 2283659);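 also: hits raise ABCB1 transcript above the DMSO vehicle baseline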
# Outline: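 Primary human hepatocytes (two donor preparations) dosed daily for two days with chemicals at multiple concentrations, 0.2% DMSO vehicle; harvested 6 h post-dose. ABCB1 mRNA induction quantified by qNPA chemiluminescence; gain-of-signal fitted versus DMSO.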
# [5] = read-out: Broad substrate specificity ATP-binding cassette transporter ABCG2 (Homo sapiens) (UniProt Q9UNQ0); assay: CLD_ABCG2_6hr: CellzDirect (CLD) Gene Expression Assay for ABC Transporter (ABCG2) at 6 hours (AID 2283660)
# Outline: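 Primary human hepatocytes dosed daily with chemicals at multiple concentrations (0.2% DMSO vehicle), harvested 6 h after dosing. ABCG2 mRNA induction read by quantitative nuclease protection assay (qNPA) chemiluminescence; gain of signal fitted against DMSO baseline.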
# [6] = read-out: solute carrier (SLC10A1), SLC10A1 (gene 6554); assay: LTEA_HepaRG_SLC10A1: Life Technologies and Expression Analysis (LTEA) Assay for solute carrier (SLC10A1) using HepaRG (AID 2283657; active = hit-call score of the fitted dose curve at least 0.9, where 1 is the maximum; inactive = score below 0.9); conditions: mRNA level, 48 h; actives raise or lower the signal
# Outline: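 HepaRG cells (single lot) exposed 48 h in serum-free induction medium, 8-point half-log series from 100 uM top in 0.5% DMSO, duplicate. SLC10A1 mRNA by qRT-PCR normalised to ACTB, GAPDH, POLR2A; bidirectional fit versus DMSO.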
# [7] = read-out: matrix metalloproteinase-1 (MMP1), MMP1 (gene 4312); assay: LTEA_HepaRG_MMP1: Life Technologies and Expression Analysis (LTEA) Assay for matrix metalloproteinase-1 (MMP1) using HepaRG (AID 2283658; active = hit-call score of the fitted dose curve at least 0.9, where 1 is the maximum; inactive = score below 0.9); conditions: mRNA level, 48 h; actives raise or lower the signal
# Outline: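 qRT-PCR (TaqMan, Fluidigm arrays) of MMP1 transcript, normalized against three housekeeping genes and fitted in both directions relative to 0.5% DMSO vehicle. Human HepaRG cultures received duplicate 48 h exposures across 8 points, highest 100 uM with half-log steps.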
# [8] = system: Thyroperoxidase (TPO), gene 54314; assay: CCTE_Simmons_AUR_rTPO: CCTE's Amplex UltraRed Assay for Thyroperoxidase (TPO) Inhibition, Simmons Lab (AID 2283662);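 as to AC50: potency for loss of signal meaning inhibition of peroxidase activity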
# Outline: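 Rat thyroid microsomes (5 ug protein) were incubated with test compound (8 concentrations, 5 nM–87.5 uM final, 0.5% DMSO), 25 uM Amplex UltraRed and 300 uM H2O2 in 200 mM phosphate buffer for 30 min at 37C in the dark; fluorescence read at 544/590 nm.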
# [9] = read-out: xenobiotic metabolism (CYP1A1), CYP1A1 (gene 1543); assay: CLD_CYP1A1_6hr: CellzDirect (CLD) Gene Expression Assay for xenobiotic metabolism (CYP1A1) at 6 hours (AID 2283661)
# Outline: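 Primary human hepatocytes from two donors, compound versus 0.2% DMSO vehicle. CYP1A1 mRNA measured 6 h after dosing by quantitative nuclease protection assay with chemiluminescent read-out; induction fitted relative to DMSO, cytotoxicity flagged by microscopy.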
# [10] = read-out: xenobiotic metabolism (CYP1A2), CYP1A2 (gene 1544); assay: CLD_CYP1A2_6hr: CellzDirect (CLD) Gene Expression Assay for xenobiotic metabolism (CYP1A2) at 6 hours (AID 2283663);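 as to AC50: potency is for induction meaning a rise in mRNA above DMSO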
# Outline: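 Primary human hepatocytes from two donor preparations, dosed daily with multiple concentrations in 0.2% DMSO and harvested at 6 h. CYP1A2 mRNA induction measured by chemiluminescent qNPA, gain of signal fitted against DMSO; cytotoxicity flagged morphologically.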
# Broad substrate specificity ATP-binding cassette transporter ABCG2 (Homo sapiens), sequence (Q9UNQ0 whole entry, looked up): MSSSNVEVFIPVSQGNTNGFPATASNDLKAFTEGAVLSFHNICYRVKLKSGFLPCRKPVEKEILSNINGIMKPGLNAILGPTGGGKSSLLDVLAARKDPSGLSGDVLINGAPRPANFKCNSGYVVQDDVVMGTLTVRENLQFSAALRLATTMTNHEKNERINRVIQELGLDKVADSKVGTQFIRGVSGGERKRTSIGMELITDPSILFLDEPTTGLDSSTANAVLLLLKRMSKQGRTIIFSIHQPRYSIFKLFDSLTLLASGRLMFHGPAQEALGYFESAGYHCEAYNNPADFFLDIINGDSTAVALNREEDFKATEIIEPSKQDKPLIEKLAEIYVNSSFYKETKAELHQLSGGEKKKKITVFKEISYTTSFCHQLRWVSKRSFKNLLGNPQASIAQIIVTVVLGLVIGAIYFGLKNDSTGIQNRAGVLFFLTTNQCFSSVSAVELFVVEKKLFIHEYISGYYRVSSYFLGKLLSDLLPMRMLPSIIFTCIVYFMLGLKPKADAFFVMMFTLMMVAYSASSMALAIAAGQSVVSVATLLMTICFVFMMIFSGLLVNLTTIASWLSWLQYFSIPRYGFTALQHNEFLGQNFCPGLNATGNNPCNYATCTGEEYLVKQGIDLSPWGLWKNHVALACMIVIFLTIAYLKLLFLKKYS
compound,measurement,setting,value
C[C@]12CC[C@@H]3c4ccc(O)cc4C[C@@H](CCCCCCCCCS(=O)CCCC(F)(F)C(F)(F)F)[C@H]3[C@@H]1CC[C@@H]2O (stereo not given in full),outcome,[1],inactive
same,outcome,[2],inactive
CC(=O)S[C@@H]1CC2=CC(=O)CC[C@]2(C)[C@H]2CC[C@@]3(C)[C@@H](CC[C@@]34CCC(=O)O4)[C@H]12,outcome,[1],inactive
same,outcome,[2],inactive
same,outcome,[3],inactive
COC(=O)c1ccc(I)cc1S(=O)(=O)NC(=O)Nc1nc(C)nc(OC)n1,outcome,[1],inactive
same,outcome,[2],inactive
same,outcome,[3],inactive
same,outcome,[4],inactive
same,outcome,[5],inactive
CC(C)(C)[C@@H](O)[C@@H](Cc1ccc(Cl)cc1)n1cncn1,outcome,[1],inactive
same,outcome,[2],inactive
same,outcome,[3],inactive
same,outcome,[4],inactive
same,outcome,[5],inactive
CCCN(CCC)C(=O)SCC,outcome,[1],inactive
same,outcome,[2],inactive
same,outcome,[3],inactive
same,outcome,[4],inactive
same,outcome,[5],inactive
S=C([S-])NCCNC(=S)[S-].[Mn+2],outcome,[1],inactive
same,outcome,[2],inactive
same,outcome,[3],inactive
same,AC50,[6],9.93 µM (active)
same,outcome,[7],inactive
same,AC50,[8],12.6 µM (active)
COC(=O)c1ccc(CNS(C)(=O)=O)cc1S(=O)(=O)NC(=O)Nc1nc(OC)cc(OC)n1,outcome,[4],inactive
CN(C)C(=O)Nc1ccc(Cl)c(Cl)c1,outcome,[1],inactive
same,outcome,[3],inactive
same,AC50,[6],52.8 µM (active)
same,outcome,[7],inactive
same,outcome,[4],inactive
same,AC50,[8],36.6 µM (active)
C#CCOC(=O)[C@@H](C)Oc1ccc(Oc2ncc(Cl)cc2F)cc1,outcome,[1],inactive
same,outcome,[4],inactive
same,outcome,[5],inactive
CCCCOC(=O)[C@@H](C)Oc1ccc(Oc2ccc(C(F)(F)F)cn2)cc1,outcome,[2],inactive
same,outcome,[4],inactive
same,outcome,[5],inactive
CCCOC(=O)NCCCN(C)C,outcome,[1],inactive
same,outcome,[3],inactive
same,outcome,[4],inactive
same,outcome,[5],inactive
COC(=O)c1c(Cl)nn(C)c1S(=O)(=O)NC(=O)Nc1nc(OC)cc(OC)n1,outcome,[5],inactive
CCSC(=O)N(CC(C)C)CC(C)C,outcome,[1],inactive
same,outcome,[2],inactive
same,outcome,[3],inactive
same,outcome,[5],inactive
Cc1nn(C)c(Oc2ccccc2)c1C=NOCc1ccc(C(=O)OC(C)(C)C)cc1,outcome,[1],inactive
same,outcome,[2],inactive
same,outcome,[5],inactive
C=CCOC(Cn1ccnc1)c1ccc(Cl)cc1Cl (stereo not given),outcome,[2],inactive
same,outcome,[3],inactive
same,outcome,[4],inactive
same,outcome,[5],inactive
CCCOC(=O)c1ccc(C(=O)OCCC)nc1,AC50,[1],1.97 µM (active)
same,outcome,[3],inactive
same,outcome,[4],inactive
same,outcome,[5],inactive
same,outcome,[8],inactive
CCOC(=O)NCCOc1ccc(Oc2ccccc2)cc1,outcome,[1],inactive
same,outcome,[3],inactive
same,outcome,[4],inactive
CC1(C)C(C=C(Cl)Cl)C1C(=O)OCc1cccc(Oc2ccccc2)c1 (stereo not given),outcome,[1],inactive
same,outcome,[2],inactive
same,outcome,[3],inactive
same,outcome,[5],inactive
C#C[C@]1(O)CC[C@H]2[C@@H]3CCC4=CC(=O)CC[C@@H]4[C@H]3CC[C@@]21CC,outcome,[1],inactive
same,outcome,[3],inactive
CC(C)CCCCCCc1ccc(O)cc1,outcome,[1],inactive
same,outcome,[2],inactive
same,outcome,[3],inactive
same,AC50,[8],20.6 µM (active)
COC(=O)c1cccc(C)c1S(=O)(=O)NC(=O)Nc1nc(OCC(F)(F)F)nc(N(C)C)n1,outcome,[5],inactive
CCCCCCC(C)OC(=O)COc1nc(F)c(Cl)c(N)c1Cl (stereo not given),outcome,[1],inactive
same,outcome,[3],inactive
same,outcome,[6],inactive
same,outcome,[7],inactive
same,outcome,[4],inactive
same,outcome,[5],inactive
O=C(c1ccc(O)cc1O)c1ccc(O)cc1O,outcome,[2],inactive
same,outcome,[3],inactive
same,AC50,[8],0.19 µM (active)
CCC(O)=C1C(=O)CC(C(=O)O)CC1=O (stereo not given),outcome,[4],inactive
same,outcome,[5],inactive
same,outcome,[9],inactive
c1ccc(Nc2ccccc2)cc1,outcome,[1],inactive
same,outcome,[3],inactive
same,outcome,[5],inactive
CCN(Cc1c(F)cccc1Cl)c1c([N+](=O)[O-])cc(C(F)(F)F)cc1[N+](=O)[O-],outcome,[1],inactive
same,outcome,[2],inactive
same,outcome,[3],inactive
same,AC50,[10],1.74 µM (active)
COc1c(Cl)ccc(Cl)c1C(=O)O,outcome,[2],inactive
same,outcome,[3],inactive
same,outcome,[4],inactive
N[C@@H](Cc1cc(I)c(Oc2ccc(O)c(I)c2)c(I)c1)C(=O)O,outcome,[2],inactive
same,AC50,[8],2.92 µM (active)
CCCN(CCC)c1c([N+](=O)[O-])cc(C(F)(F)F)c(N)c1[N+](=O)[O-],outcome,[1],inactive
same,outcome,[4],inactive
C[C@]12C[C@H](O)[C@H]3[C@@H](CCC4=CC(=O)CC[C@@]43C)[C@@H]1CC[C@@H]2C(=O)CO,outcome,[2],inactive
same,outcome,[3],inactive
CCCCOC(=O)C(C)Oc1ccc(Oc2ccc(C(F)(F)F)cn2)cc1 (stereo not given),outcome,[1],inactive
same,outcome,[3],inactive
same,outcome,[10],inactive
O=C(O)C1(C(=O)Nc2ccc(Cl)cc2Cl)CC1,outcome,[1],inactive
same,outcome,[2],inactive
same,outcome,[3],inactive
same,outcome,[5],inactive
CCOC(=O)C(C)Oc1ccc(Oc2cnc3cc(Cl)ccc3n2)cc1 (stereo not given),outcome,[1],inactive
same,outcome,[2],inactive
same,outcome,[3],inactive
same,outcome,[5],inactive
CCOC(=O)[C@H](C)Oc1ccc(Oc2nc3ccc(Cl)cc3o2)cc1,outcome,[4],inactive
same,outcome,[5],inactive
OB(O)O,outcome,[1],inactive
same,outcome,[2],inactive
same,outcome,[3],inactive
same,outcome,[5],inactive
COc1nc(C)nc(NC(=O)NS(=O)(=O)c2ccccc2OCCCl)n1,outcome,[4],inactive

# Reference: PubChem BioAssay (EPA / NIEHS)
